Inconclusive results are not listed. The source made the active and inactive calls. How the source made its calls: active means hit-call score of the fitted dose curve at least 0.9, where 1 is the maximum; inconclusive means response in the unintended direction; inactive means score below 0.9.
The compounds below were run against human Serotonin, 5-Hydroxytryptamine Receptor 5A (5HT5A), HTR5A (gene 3361) (UniProt P47898) (assay: NVS_GPCR_h5HT5A: NovaScreen (NVS) G Protein-Coupled Receptor Assay for human Serotonin, 5-Hydroxytryptamine Receptor 5A (5HT5A) (AID 2283251)).
Experimental: NVS_GPCR_h5HT5A is a biochemical, single-readout assay that uses extracted gene-proteins from HEK293 in a cell-free assay. Measurements were taken 1 hour after chemical dosing in a 96-well plate.NVS_GPCR_h5HT5A is one of one assay component(s) measured or calculated from the NVS_GPCR_h5HT5A assay. It is designed to make measurements of radioligand binding, a form of binding reporter, as detected with scintillation counting signals by Filter-based radiodetection technology.Data from the assay component NVS_GPCR_h5HT5A was analyzed into 1 assay endpoint. This assay endpoint, NVS_GPCR_h5HT5A, was analyzed in the positive analysis fitting direction relative to DMSO as the negative control and baseline of activity. Using a type of binding reporter, loss-of-signal activity can be used to understand changes in the binding as they relate to the gene HTR5A. Furthermore, this assay endpoint can be referred to as a primary readout, because the performed assay has only produced 1 assay endpoint. To generalize the intended target to other relatable targets, this assay endpoint is annotated to the gpcr intended target family, where the subfamily is rhodopsin-like receptor.
Binding assays used specific radioligands (tritiated, iodinated) with non-radioactive competitive displacement ligands in agonist or antagonist protocols (as indicated) and various reference compounds and inhibitors to titrate specific binding to receptors and transporters. Most enzyme assays (CYPs, kinases, phosphatases, proteases, HDACs) used recombinant protein and specific substrates (fluorescence mostly, some colorimetric and radioactive) and inhibitors, followed by a biochemical separation of substrate and product. All assays for the biochemical HTS were initially run in duplicate at a single concentration (10 uM for CYP450 assays and 25 uM for all others). […] Each assay was run with positive and negative controls, and concurrent controls on every plate. The follow-up (secondary) screen tested active chemical-pairs in concentration series, as well as a few additional assays not tested in the primary screen, some selected negative inactives, and several cases re-run in the concentration series for confirmatory purposes.

Chain of human Serotonin, 5-Hydroxytryptamine Receptor 5A (5HT5A), HTR5A (gene 3361) (P47898 whole entry, looked up): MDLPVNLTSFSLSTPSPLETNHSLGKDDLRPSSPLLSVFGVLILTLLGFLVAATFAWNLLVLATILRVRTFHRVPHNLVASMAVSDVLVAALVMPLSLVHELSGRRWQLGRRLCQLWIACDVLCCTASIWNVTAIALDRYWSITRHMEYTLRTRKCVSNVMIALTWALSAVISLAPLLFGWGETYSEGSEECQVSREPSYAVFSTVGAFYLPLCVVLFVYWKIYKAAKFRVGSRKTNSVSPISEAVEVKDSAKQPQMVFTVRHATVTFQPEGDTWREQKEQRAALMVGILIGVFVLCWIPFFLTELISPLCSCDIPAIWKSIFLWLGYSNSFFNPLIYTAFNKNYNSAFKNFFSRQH

AC50, active:
CCC(C)N(C)C(=O)c1cc2ccccc2c(-c2ccccc2Cl)n1 (stereo unspecified) 15.9 µM, CN(C)CCCN1c2ccccc2Sc2ccc(Cl)cc21 1.35 µM, CSc1ccc(Oc2ccc(S(N)(=O)=O)cc2CN(C)C)cc1C 7.53 µM, CCN(CC)CCOc1ccc(C(=C(Cl)c2ccccc2)c2ccccc2)cc1 1.46 µM, CCCCCCCCCCCCCCOS(=O)(=O)O 20.3 µM

outcome, inactive:
O=C(O)c1[nH]n(-c2ccc(S(=O)(=O)O)cc2)c(=O)c1N=Nc1ccc(S(=O)(=O)O)cc1, CC(=O)O[C@]1(C(C)=O)CC[C@H]2[C@@H]3C=C(Cl)C4=CC(=O)[C@@H]5C[C@@H]5[C@]4(C)[C@H]3CC[C@@]21C, CCc1nc(N)nc(N)c1-c1ccc(Cl)cc1, CN(C)C(=O)NC1(c2ccccc2)CCN(CCC[C@]2(c3ccc(Cl)c(Cl)c3)CCCN(C(=O)c3ccccc3)C2)CC1, Cc1cc(Cc2ccc(N)c(C)c2)ccc1N, COc1ccc(OC(F)(F)F)cc1CN[C@H]1CCCN[C@H]1c1ccccc1

— PubChem BioAssay (EPA / NIEHS)
